Test systems include HCT-15 colon; HT29 colon; SNB-75 CNS; SNB-19 CNS; U251 CNS; PC-3 prostate; SK-MEL-5 melanoma; UACC-62 melanoma; LOX IMVI melanoma; SK-MEL-28 melanoma; SK-MEL-2 melanoma; EKVX NSCLC; SN12C renal; UO-31 renal; TK-10 renal; ACHN renal; CAKI-1 renal; A498 renal; CCRF-CEM leukemia; MOLT-4 leukemia.
What all share (assay): NCI-60 one-dose screen, 48 h (100 = growth as untreated, 0 = no growth, -100 = all killed)
What all share (conditions): 10 µM unless noted

From PubChem BioAssay (NCI) come the findings set out here.

“And” between values parts separate entries of the source, which are not always exact repeats. Equal values may be shown once. This is part of a sample that, as a whole, favours compounds with a hit. Of some 83,000 tested, about 20% had one in any assay.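 Values shown are percent growth following 48 h exposure of cells in 96-well plates to a single concentration of compound; below 10 was considered active.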 Unmarked numbers belong to inactive results. The source made the active and inactive calls.

`COc1ccc(Cl)cc1Nc1nc(C(F)(F)F)ccc1C(=O)N/N=C/c1ccc(N(C)C)cc1`: the growth in the assay with HCT-15 colon was 87.3%; with HT29 colon, 107%; in the assay with SNB-75 CNS, 88.8%; in the assay with SNB-19 CNS, 86%; with U251 CNS it was 92.6%; in the assay on PC-3 prostate, 97.3%. In addition, the growth was 95.6% in the assay on SK-MEL-5 melanoma; 102% in the assay with UACC-62 melanoma; 95.2% with LOX IMVI melanoma; 88.2% in the assay on SK-MEL-28 melanoma; 82.5% with SK-MEL-2 melanoma; 121% in the assay with EKVX NSCLC. Moreover, the growth with SN12C renal is 98.2%; in the assay on UO-31 renal, 98.3%; in the assay on TK-10 renal it was 95.9%; with ACHN renal it was 96.6%; with CAKI-1 renal, 116%; in the assay on A498 renal it was 109%. In addition, the growth in the assay on CCRF-CEM leukemia is -17.6% (active); in the assay with MOLT-4 leukemia, 90.4%.

`Fc1ccccc1-c1cnn2cc(-c3ccccc3)cnc12`: the growth in the assay on HCT-15 colon is 90.5%; in the assay on HT29 colon it was 105%; with SNB-75 CNS it was 81.7%; with SNB-19 CNS, 94.1%; in the assay on U251 CNS, 98.9%; in the assay with PC-3 prostate, 88.5%. For the same compound, the growth was 101% in the assay with SK-MEL-5 melanoma; 91.5% with UACC-62 melanoma; 98.7% in the assay with LOX IMVI melanoma; 113% in the assay with SK-MEL-28 melanoma; 107% in the assay on SK-MEL-2 melanoma; 103% in the assay with EKVX NSCLC. In addition, the growth in the assay with SN12C renal is 92.1%; with UO-31 renal, 85.6%; in the assay with TK-10 renal it was 104%; in the assay with ACHN renal, 101%; in the assay on CAKI-1 renal it was 88.8%; in the assay with A498 renal, 87.8%. Further, the growth with CCRF-CEM leukemia is 93.3%; in the assay on MOLT-4 leukemia, 98.1%.

For the compound `CN1C(=O)N(C)C2(c3ccccc3)N(CC(=O)Nc3ccccc3O)C(=O)NC12c1ccccc1` (stereo not given), the growth in the assay with HCT-15 colon is 103%; in the assay with HT29 colon it was 111%; with SNB-75 CNS it was 74.3%; in the assay on SNB-19 CNS, 100%; in the assay with U251 CNS, 105%; with PC-3 prostate, 90.3%. The growth was 101% with SK-MEL-5 melanoma; 91% with UACC-62 melanoma; 96.8% in the assay with LOX IMVI melanoma; 123% in the assay on SK-MEL-28 melanoma; 111% with SK-MEL-2 melanoma; 102% in the assay with EKVX NSCLC. Also, the growth is 103% in the assay on SN12C renal; 74.6% in the assay with UO-31 renal; 93.9% with TK-10 renal; 102% in the assay on ACHN renal; 74.1% with CAKI-1 renal; 121% in the assay on A498 renal. Besides, the growth with CCRF-CEM leukemia was 111%; in the assay on MOLT-4 leukemia, 102%.

In the case of `C=C1C(=O)O[C@@H]2[C@H]3[C@H](COC(C)=O)[C@@H](OC(C)=O)C[C@H]3C(=C)[C@@H](O)C[C@@H]12`, the growth was 91.5% with HCT-15 colon; 89.6% in the assay with HT29 colon; 74.8% in the assay with SNB-75 CNS; 93.7% in the assay on SNB-19 CNS; 89.9% in the assay with U251 CNS; 88.9% in the assay on PC-3 prostate. Besides, the growth in the assay with SK-MEL-5 melanoma was 89.2%; in the assay on UACC-62 melanoma it was 85%; in the assay on LOX IMVI melanoma it was 93%; in the assay with SK-MEL-28 melanoma, 106%; in the assay with SK-MEL-2 melanoma it was 88%; in the assay with EKVX NSCLC, 110%. For the same compound, the growth in the assay with SN12C renal was 92.9%; with UO-31 renal, 87.9%; in the assay with TK-10 renal, 82.4%; in the assay on ACHN renal, 85.9%; in the assay with CAKI-1 renal, 87.8%; in the assay with A498 renal it was 121%. In addition, the growth in the assay with CCRF-CEM leukemia is 61.8%; with MOLT-4 leukemia, 89.8%.

As for `O=C(O)C1C2CCC1C(O)C2` (stereo not given), the growth in the assay with HCT-15 colon was 106% and 103%; in the assay on HT29 colon, 102%; with SNB-75 CNS it was 101% and 92.9%; with SNB-19 CNS it was 102% and 108%; with U251 CNS it was 94.6% and 99.6%; in the assay with PC-3 prostate, 110% and 95.9%. Also, the growth in the assay on SK-MEL-5 melanoma is 101% and 110%; in the assay on UACC-62 melanoma it was 110% and 108%; in the assay with LOX IMVI melanoma, 95.4% and 95.5%; in the assay with SK-MEL-28 melanoma, 104% and 110%; in the assay on SK-MEL-2 melanoma it was 97.7% and 95.5%; in the assay with EKVX NSCLC, 110%. The growth in the assay on SN12C renal was 104% and 102%; with UO-31 renal it was 81.6% and 82%; in the assay on TK-10 renal, 93.1% and 98.2%; in the assay with ACHN renal it was 106% and 104%; with CAKI-1 renal, 100% and 98.3%; in the assay on A498 renal, 116% and 113%. The growth was 101% and 93.9% in the assay on CCRF-CEM leukemia; 93.6% and 93.5% in the assay on MOLT-4 leukemia.
